Activity calls are given as the source filed them.
Legend:
[1] = A549 cell viability effects, profiling panel, calcein-AM fluorescence, 48 h, basal (AID 1162); details: higher = more signal
[2] = adipocyte viability effects, profiling panel, cell-based, 3T3-L1 adipocytes, calcein-AM fluorescence, 48 h, basal (AID 1163); details: 3T3-L1 adipocytes viability, higher = more signal
[3] = HepG2 cell viability effects, profiling panel, calcein-AM fluorescence, 48 h, basal (AID 1164); details: higher = more signal
[4] = MM1S cell viability effects, profiling panel, calcein-AM fluorescence, 48 h, basal (AID 1165); details: higher = more signal;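 note: viability of MM1S multiple myeloma cells under basal unstimulated conditions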
[5] = basal RPMI8226 viability, no added stimulus, profiling panel, cell-based, calcein-AM fluorescence, 48 h, PK04 Diversity Set (AID 1166); details: RPMI8226 myeloma viability, higher = more signal;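 note: cells grown under basal conditions without added stimulus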
[6] = basal HepG2 mitochondrial membrane potential changes, profiling panel, cell-based, JC-1 fluorescence, 24 h, 100 nL compound (AID 1167); details: higher = more signal
[7] = basal 3T3-L1 adipocyte mitochondrial potential changes, profiling panel, cell-based, JC-1 fluorescence, 3T3-L1 adipocytes, 24 h, 100 nL compound (AID 1168); details: JC-1 mitochondrial fluorescence, higher = more signal, called active from +8 up or from −8 down
[8] = basal RPMI8226 mitochondrial membrane potential changes, profiling panel, cell-based, JC-1 fluorescence, 24 h, 100 nL compound (AID 1169); details: RPMI8226 myeloma, JC-1 mitochondrial potential fluorescence, higher = more signal
[9] = basal MM1S mitochondrial membrane potential changes, profiling panel, cell-based, JC-1 fluorescence, 24 h, 100 nL compound (AID 1170); details: higher = more signal
[10] = A549 lung cancer cell viability effects, profiling panel, resazurin fluorescence, 24 h, PK04 Diversity Set (AID 1171); details: higher = more signal, called active from +8 up or from −8 down
Note: test concentration not given here.

**Q.** What does the source list for CCOC(=O)C[C@H]1[C@H](OC(=O)c2ccc(C(=O)c3ccccc3)cc2)[C@@H](NC(=O)CC(C)C)c2cc(OCCCO)ccc2N1C(=O)c1ccccc1?
**A.** z-score [1]: -1.43; z-score [2]: -0.408; z-score [3]: -0.0606; z-score [4]: 0.0631; z-score [5]: -1.11; z-score [6]: 1.49; z-score [7]: 0.275 (inactive); z-score [8]: 0.52; z-score [9]: 0.242; z-score [10]: 0.256 (inactive)

**Q.** Which z-score [1] does the source give for COc1ccc([Si](C)(C)[C@@H]2[C@@H](CC(=O)N3Cc4ccccc4C[C@H]3CO)O[C@]3(C(=O)N(Cc4ccc(N5C(=O)c6cccc7cccc5c67)cc4)c4ccccc43)[C@H]2C)cc1 here?
**A.** 0.396

**Q.** And the z-score [2]?
**A.** 0.885

**Q.** And the z-score [3]?
**A.** 0.355

**Q.** What about the z-score [4] of the same compound?
**A.** -2.78

**Q.** What about the z-score [5] of the same compound?
**A.** -0.705

**Q.** What about the z-score [6] of the same compound?
**A.** 1.15

**Q.** And the z-score [7]?
**A.** -0.0452 (inactive)

**Q.** What about the z-score [8] of the same compound?
**A.** -0.0572

**Q.** What about the z-score [9] of the same compound?
**A.** 0.893

**Q.** What about the z-score [10] of the same compound?
**A.** -0.787 (inactive)

**Q.** For CCC#CCN(Cc1ccccc1Br)[C@H](/C=C/C1CC1)[C@@H](O)Cc1ccccc1, which z-score [1] is on record?
**A.** -0.382

**Q.** What about the z-score [2] of the same compound?
**A.** 0.929

**Q.** And the z-score [3]?
**A.** -0.713

**Q.** What about the z-score [4] of the same compound?
**A.** -2.23

**Q.** And the z-score [5]?
**A.** -3.31

**Q.** What about the z-score [6] of the same compound?
**A.** -1.28

**Q.** And the z-score [7]?
**A.** -0.611 (inactive)

**Q.** And the z-score [8]?
**A.** -0.774

**Q.** And the z-score [9]?
**A.** -1.39

**Q.** What about the z-score [10] of the same compound?
**A.** 2.76 (inactive)

**Q.** Which z-score [1] does the source give for O=C1OCCC=C[C@H]2OC34C=CCN(c5ccc6ccccc6c5)C(=O)[C@H]3N(CCCO)C(=O)[C@@H]4C12 (stereo not given in full) here?
**A.** 0.167

**Q.** And the z-score [2]?
**A.** 1.41

**Q.** And the z-score [3]?
**A.** -0.16

**Q.** And the z-score [4]?
**A.** 0.441

**Q.** And the z-score [5]?
**A.** -0.556

**Q.** What about the z-score [6] of the same compound?
**A.** -0.458

**Q.** What about the z-score [7] of the same compound?
**A.** 0.241 (inactive)

**Q.** And the z-score [8]?
**A.** -0.0315

**Q.** What about the z-score [9] of the same compound?
**A.** -0.89

**Q.** And the z-score [10]?
**A.** -0.391 (inactive)

**Q.** For CCCC=C(CCC)[C@@H](NC(=O)C(C)(C)C)c1ccc(C(=O)OC)cc1, which z-score [1] is on record?
**A.** -1.01

**Q.** What about the z-score [2] of the same compound?
**A.** -0.886

**Q.** And the z-score [3]?
**A.** -0.47

**Q.** What about the z-score [4] of the same compound?
**A.** -0.695

**Q.** And the z-score [5]?
**A.** -2.08

**Q.** And the z-score [6]?
**A.** 3.69

**Q.** And the z-score [7]?
**A.** -0.614 (inactive)

**Q.** What about the z-score [8] of the same compound?
**A.** -0.118

**Q.** And the z-score [9]?
**A.** -0.459

**Q.** What about the z-score [10] of the same compound?
**A.** 0.821 (inactive)

**Q.** Which results are given for COc1cc2c(cc1O)C=[N+](Cc1sc3ccccc3c1Cl)CC2?
**A.** z-score [1]: -0.47; z-score [2]: 0.425; z-score [3]: -0.349; z-score [4]: -0.278; z-score [5]: -0.133; z-score [6]: -1.06; z-score [7]: -0.501 (inactive); z-score [8]: -0.143; z-score [9]: -0.598; z-score [10]: 0.33 (inactive)

**Q.** Which results are given for NCCCCCNC(=O)[C@H]1C[C@H]2C(=O)N3CCC[C@H]3C(=O)N2[C@H]1c1cccc(OCCO)c1?
**A.** z-score [1]: -0.173; z-score [2]: 0.101; z-score [3]: -0.816; z-score [4]: -1.53; z-score [5]: -0.881; z-score [6]: 0.37; z-score [7]: 0.13 (inactive); z-score [8]: 0.113; z-score [9]: -0.503; z-score [10]: -0.845 (inactive)

**Q.** For C=CC[C@]1(C(=O)N2CCCCC2)N=C(c2ccc(OCCCO)cc2)O[C@H]1c1ccccc1CN=[N+]=[N-], which z-score [1] is on record?
**A.** -0.416

**Q.** What about the z-score [2] of the same compound?
**A.** 0.132

**Q.** What about the z-score [3] of the same compound?
**A.** 0.61

**Q.** What about the z-score [4] of the same compound?
**A.** -1.11

**Q.** What about the z-score [5] of the same compound?
**A.** -1.15

**Q.** What about the z-score [6] of the same compound?
**A.** 0.574

**Q.** What about the z-score [7] of the same compound?
**A.** 0.32 (inactive)

**Q.** What about the z-score [8] of the same compound?
**A.** -1.31

**Q.** And the z-score [9]?
**A.** -0.576

**Q.** And the z-score [10]?
**A.** 0.482 (inactive)

**Q.** What does the source list for CC1=C2[C@@H](CCc3ccccc3)OB(O)C[C@@H]2[C@@H]2C(=O)N(C)C(=O)[C@@H]2C1?
**A.** z-score [1]: -0.0116; z-score [2]: 0.417; z-score [3]: -0.21; z-score [4]: -2.12; z-score [5]: 0.339; z-score [6]: -1.18; z-score [7]: -0.467 (inactive); z-score [8]: -0.519; z-score [9]: -0.423; z-score [10]: 0.0857 (inactive)

**Q.** With Cc1ccc(F)cc1S(=O)(=O)N[C@@H]1CCN(Cc2ccc(Br)cc2)C1 as the compound, how does the z-score [1] read?
**A.** -0.0023

**Q.** What about the z-score [2] of the same compound?
**A.** -1.01

**Q.** And the z-score [3]?
**A.** -0.65

**Q.** And the z-score [4]?
**A.** -1.24

**Q.** And the z-score [5]?
**A.** -1.29

**Q.** And the z-score [6]?
**A.** 0.261

**Q.** And the z-score [7]?
**A.** 0.0995 (inactive)

**Q.** What about the z-score [8] of the same compound?
**A.** -0.645

**Q.** And the z-score [9]?
**A.** -0.555

**Q.** What about the z-score [10] of the same compound?
**A.** 0.728 (inactive)

**Q.** Which results are given for CCCC[C@@H](O)C1=C(COC)C[C@H]2C(=O)N(C)C(=O)[C@H]2[C@H]1CO?
**A.** z-score [1]: 1.28; z-score [2]: 1.13; z-score [3]: 1.48; z-score [4]: -0.211; z-score [5]: 0.536; z-score [6]: 1.23; z-score [7]: -0.987 (inactive); z-score [8]: 0.335; z-score [9]: -1.98; z-score [10]: 0.368 (inactive)

**Q.** Which z-score [1] does the source give for C=CCC(OC(C)=O)[C@@H]1[C@@H](N(Cc2ccc(-c3ccccc3)cc2)C(=O)c2ccc(-c3ccccc3)cc2)c2cc(OCCCO)ccc2N1C(=O)c1ccc2ccccc2c1 (stereo not given in full) here?
**A.** -0.77

**Q.** What about the z-score [2] of the same compound?
**A.** 0.676

**Q.** And the z-score [3]?
**A.** 0.313

**Q.** And the z-score [4]?
**A.** -0.531

**Q.** And the z-score [5]?
**A.** -0.685

**Q.** What about the z-score [6] of the same compound?
**A.** 1.42

**Q.** What about the z-score [7] of the same compound?
**A.** -0.645 (inactive)

**Q.** What about the z-score [8] of the same compound?
**A.** 0.795

**Q.** And the z-score [9]?
**A.** 0.563

**Q.** And the z-score [10]?
**A.** 0.204 (inactive)

**Q.** For CCCC=C(CCC)[C@@H](NS(=O)(=O)c1ccc(C(F)(F)F)cc1)c1ccccc1, which z-score [1] is on record?
**A.** -0.511

**Q.** What about the z-score [2] of the same compound?
**A.** -0.217

**Q.** What about the z-score [3] of the same compound?
**A.** -0.832

**Q.** What about the z-score [4] of the same compound?
**A.** -0.266

**Q.** And the z-score [5]?
**A.** -1.86

**Q.** And the z-score [6]?
**A.** -4.98

**Q.** And the z-score [7]?
**A.** -0.61 (inactive)

**Q.** What about the z-score [8] of the same compound?
**A.** -0.519

**Q.** And the z-score [9]?
**A.** -1.51

**Q.** And the z-score [10]?
**A.** 0.221 (inactive)

**Q.** Which results are given for COCCCNC(=O)[C@@H]1c2ccccc2C(=O)N(C(C)C)[C@H]1c1ccc(CO)cc1?
**A.** z-score [1]: 0.0112; z-score [2]: 0.534; z-score [3]: -0.244; z-score [4]: -0.288; z-score [5]: -0.0405; z-score [6]: -0.106; z-score [7]: -0.409 (inactive); z-score [8]: -0.0966; z-score [9]: 0.942; z-score [10]: 0.167 (inactive)
